# JMJD2A Tudor inh: JMJD2A Tudor domain (human) inhibition; O75164; AlphaScreen JMJD2A-Tudor / H3K4me3 peptide binding; Potency, µM (top dose mostly 114 µM), without a hit: at the highest dose activity change, negative = inhibition, actives largely listed as inhibitors; 390,000 compounds, 4.4% hits; AID 504339; further: potency means the concentration at half of the fitted maximal effect; on the % scale 0 is the no-effect control and ±100 the full control effect; nearly all actives have a fitted effect of over 50% in size
# Target sequence (O75164 whole entry, looked up, the tested form may be a part): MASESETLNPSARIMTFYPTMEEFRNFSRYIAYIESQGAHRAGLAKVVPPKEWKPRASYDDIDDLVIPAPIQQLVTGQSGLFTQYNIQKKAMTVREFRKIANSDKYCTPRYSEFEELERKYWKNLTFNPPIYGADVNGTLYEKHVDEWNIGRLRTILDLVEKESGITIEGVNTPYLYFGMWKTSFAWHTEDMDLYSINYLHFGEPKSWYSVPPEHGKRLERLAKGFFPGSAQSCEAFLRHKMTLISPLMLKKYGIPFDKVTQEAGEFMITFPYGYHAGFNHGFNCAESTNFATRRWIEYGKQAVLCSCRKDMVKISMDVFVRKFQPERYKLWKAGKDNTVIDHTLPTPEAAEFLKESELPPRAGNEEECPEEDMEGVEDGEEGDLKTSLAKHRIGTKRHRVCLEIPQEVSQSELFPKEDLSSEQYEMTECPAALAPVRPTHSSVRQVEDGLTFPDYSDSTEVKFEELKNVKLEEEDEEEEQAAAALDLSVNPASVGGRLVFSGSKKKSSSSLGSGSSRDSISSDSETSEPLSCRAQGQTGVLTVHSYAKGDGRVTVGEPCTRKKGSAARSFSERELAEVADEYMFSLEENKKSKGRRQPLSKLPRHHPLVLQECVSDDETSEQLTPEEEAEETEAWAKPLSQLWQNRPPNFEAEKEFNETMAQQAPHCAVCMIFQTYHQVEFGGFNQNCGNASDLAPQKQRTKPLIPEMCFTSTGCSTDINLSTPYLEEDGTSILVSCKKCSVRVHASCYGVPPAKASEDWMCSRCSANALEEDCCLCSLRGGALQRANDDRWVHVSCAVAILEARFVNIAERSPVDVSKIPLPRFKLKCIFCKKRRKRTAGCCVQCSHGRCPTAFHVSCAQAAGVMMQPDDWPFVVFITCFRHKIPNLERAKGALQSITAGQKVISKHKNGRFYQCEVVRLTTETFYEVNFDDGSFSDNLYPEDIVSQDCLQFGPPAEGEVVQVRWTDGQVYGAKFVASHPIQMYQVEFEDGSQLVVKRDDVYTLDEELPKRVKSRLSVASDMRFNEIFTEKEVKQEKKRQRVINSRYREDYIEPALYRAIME
# BAZ2B block: blocks human BAZ2B; Q9UIF8; AlphaScreen BAZ2B-H3K14Ac peptide displacement; Potency, µM (top dose mostly 114 µM), for inactives: top-dose activity change, negative = inhibition, usual class: inhibitors; 360,000 compounds, 4.4% hits; AID 504333; further: potency means the concentration at half of the fitted maximal effect; on the % scale 0 is the no-effect control and ±100 the full control effect; nearly all actives have a fitted effect of over 60% in size
#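 Multi-concentration screen (max 110 uM) measuring displacement of acetylated histone H3 peptide from BAZ2B by AlphaScreen, using 50 nM protein, 50 nM peptide and 10 ug/mL streptavidin donor plus Ni-chelate acceptor beads.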
# L3MBTL1 inh: blocks human L3MBTL1. AlphaScreen L3MBTL1–H3K9me1 peptide binding. Potency, µM (doses to about 57.1 µM), for inactives: top-dose activity, negative = inhibition, actives largely listed as inhibitors. 230,000 compounds, 0.66% hits. AID 485360; further: potency means the concentration at half of the fitted maximal effect; on the % scale 0 is the no-effect control and ±100 the full control effect; nearly all actives have a fitted effect of over 60% in size
#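 Displacement of a biotinylated histone H3(1-15) peptide monomethylated at Lys9 (75 nM) from L3MBTL1 (50 nM) was measured by AlphaScreen after a 30 min room-temperature compound incubation; cefsulodin titration served as intraplate control.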
# PI5P4K alpha inh: blocks human PI5P4K alpha kinase activity; P48426; PI5P4Kalpha enzyme, ADP-Glo luminescence, 60 min; active compounds read low; AID 652105; max response, %; 330,000 compounds, 1.2% hits; active means max response of -50% or lower; inconclusive means between -30% and -50%; inactive means -30% or higher; further: value at the top dose of about 77 µM; on the % scale 0 is the no-effect control and ±100 the full control effect
#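 Controls without substrate or without enzyme flank wells where PI5P4Kalpha converts substrate using 5 microM ATP (final). Incubation lasts 60 minutes at room temperature; ADP formed is read by ADP-Glo luminescence.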
# JMJD2E inh: JMJD2E (human) inhibition | 230,000 compounds, 1.6% hits | JMJD2E catalytic domain, FDH-coupled NADH fluorescence (FDH is formaldehyde dehydrogenase) | B2RXH2 | Potency, µM (series often up to 57.1 µM), for inactives: top-dose activity change, negative = inhibition, actives largely listed as inhibitors; active means well fitted inhibition curve with a large enough effect, not every such curve was filed as active; inconclusive means small, poorly fitted or top-dose-only effect, or another doubt; inactive means no such curve, though single readings can be large or run the other way;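 further: potency means the concentration at half of the fitted maximal effect; 0% = wells with enzyme and -100% = buffer wells without enzyme; nearly all actives have a fitted effect of over 50% in size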
# HP1b binding inh: blocks HP1-beta chromodomain binding to methylated histone tails; P83916; AlphaScreen HP1-beta / biotin-H3K9me3 peptide binding; Potency, µM (highest dose often 114 µM), for the others: top-dose activity change, negative = inhibition, hits mostly inhibitors; 390,000 compounds, 0.56% hits; further: potency means the concentration at half of the fitted maximal effect; nearly all actives have a fitted effect of over 70% in size
#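 AlphaScreen: HP1-beta (50 nM) preformed 30 min with biotin-H3(1-18)K9me3 peptide (50 nM) in PBS pH 7.4, 0.01% Tween-20. Compound added for 30 min at RT, then streptavidin donor/nickel chelate acceptor beads (10 ug/mL) for 30 min.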
# An asterisk follows results filed as active; ? = inconclusive; / = no result given; ! = not confirmed by another sample; [ ] = remark or other dose. Only some compounds are listed: those with a hit (about 5.7% of all), similar ones and a draw of the others. Unless noted, the call rests on the fitted dose curve; in most records, active means well fitted inhibition curve with a large enough effect; inconclusive means small, poorly fitted or top-dose-only effect; inactive means no such curve, though single readings can be large or run the other way.
SMILES,JMJD2A Tudor inh,BAZ2B block,L3MBTL1 inh,PI5P4K alpha inh,JMJD2E inh,HP1b binding inh
C=CCn1c(=NC(=O)c2ccc(S(=O)(=O)N3CCc4ccccc4C3)cc2)sc2cc(S(N)(=O)=O)ccc21,-6%,7%,7%,-20,?,14%
Cc1ccc(NS(=O)(=O)c2ccccc2)c(C)c1,50µM*,/,/,/,/,12%
CCn1nnc2cc(C(=O)Nc3cc(C)ccc3C)ccc21,-13%,1%,/,/,/,17%
COc1cc(-n2ccnc2SC)c(Cl)cc1Cl,-8%[11.4 µM],13µM*,-17%,-4,3%,22µM*
CSc1nnc2c(n1)c(C)nn2-c1cccc(C)c1,?,28µM*,?,0,5%,-35%
CCOC(=O)CCNC(=O)N1CCN(S(=O)(=O)c2ccc3c(ccn3C)c2)CC1,-3%,1%,/,/,/,27%[57 µM]
CCN(CC(=O)Nc1c(F)cccc1F)C(=O)CCNC(=O)c1ccco1,1%,-5%,8%,-13,/,54%
CCc1ccc(CN2CCN(C(=O)c3ccco3)CC2)cc1,20µM*,32µM*,/,5,/,?
Cc1cc(O)c(C(=O)/C=C/c2ccccc2)c(=O)o1,-32%,-28%,/,-50*,/,-10%
COc1cccc(OC)c1OCCOCCN1CCN(C)CC1,-1%,13%,/,-2,/,23%
C/C(=N\Nc1ccc(C#N)cc1[N+](=O)[O-])c1ccc(O)cc1,-19%,-36%,-10%,4,4%,29%
COc1ccc(Cc2cc(NCc3ccccc3)c3ncn(C(C)C)c3c2)cc1,40µM*,/,?,-2,/,-36%
Cc1oc(-c2ccccc2Cl)nc1CN1CCCCC1c1cccnc1 (configuration not stated),-13%,?,-10%,0,22µM*,40%
COc1ccc2c(c1)CC(C(=O)NCCCN1CCN(c3cccc(Cl)c3)CC1)CO2 (configuration not stated),?,?,/,/,/,5%[57 µM]
CN=c1scc(C)n1/N=C/c1ccc(O)cc1,-25%,?,/,-18,-3%,-1%
Cc1cccc(/C=C2\CCC(=C3SCCCS3)C2=O)c1,45µM*,10µM*,-14%,7,-3%,16µM*
CCOc1cc(CN2CCN(c3ncccn3)CC2)ccc1OC,2.8µM*,79µM*,20%,-8,/,?
O=c1cc(CO)oc(C(Nc2ccccn2)c2ccc(F)cc2)c1O (configuration not stated),40µM*,-27%,3%,-3,?,?
CCCCC(=O)Nc1nnnn1CCC,-5%,-2%,1%,-6,1%,-15%
Cc1cccc(CNC(=O)c2ccc(Cn3c(SCc4cccc(F)c4)nc4cccnc43)cc2)c1,4.5µM*,11µM*,/,/,/,?
O=C(O)Cn1ncc2c1-c1ccoc1CC2,56µM*,?,?,-10,?,18%
CSc1nc(C)c(C(=O)Nc2ccccc2)c(-c2ccco2)c1C#N,-6%,0%,/,-1,-15%,33%
O=C1Cn2nnc(-c3ccccc3)c2C2c3ccccc3CCN12 (configuration not stated),/,/,/,0,/,/
O=C(N/N=C\C=C\c1ccco1)c1cc(-c2ccc3ccccc3c2)n[nH]1,-34%,3%,?,-68*,6%,6%
CCOc1ccc(Br)cc1CNc1ccc2c(c1)OCCO2,28µM*,25µM*,?,14,-21%,50µM*
SMILES,JMJD2A Tudor inh,BAZ2B block,L3MBTL1 inh,PI5P4K alpha inh,JMJD2E inh,HP1b binding inh
CC(=O)c1ccc(NC(=O)c2nc3ccccc3n(C)c2=O)cc1,1%,-3%,/,/,/,40%
COc1ccccc1NC(=O)CSc1nnc(Cc2cccn2C)n1CCc1ccccc1,?,50µM*,-18%,/,-5%,-11%
CC(c1ccccc1)n1c(Cn2ncc3ccccc3c2=O)n[nH]c1=S (configuration not stated),32µM*,-25%,-7%,-11,-4%,53%
COC(=O)c1cc(O)cc(OC)c1C(=O)c1c(O)cc(C)cc1O,?,-28%,/,2,-15%,-11%
COc1ccc(C(=O)/C=C/c2ccc(OCc3ccccc3)cc2)cc1CSCC(=O)O,56µM*,-6%,/,-21,/,-17%
CC(C)(C)NC(=O)C(c1cccs1)N(Cc1ccc(F)cc1)C(=O)c1csnn1 (configuration not stated),?,-1%,5%,-4,-10%,-3%
C#CCOCCOCCOCCNc1nc(N2CCN(C(=O)[C@H](CCC(=O)O)n3cc(C(N)CO)nn3)CC2)nc(N2CCN(C(=O)[C@H](Cc3ccc(O)cc3)n3cc(C(N)CC(C)C)nn3)CC2)n1 (some centres not stated),/,32µM*,-25%,/,-4%,/
COc1cc(C(=O)CC2(O)C(=O)N(Cc3ccccc3Cl)c3ccccc32)cc(OC)c1OC (configuration not stated),-34%,?,/,/,/,20%
Cc1ccc(OCC(=O)Nc2ccc(OCc3cc(=O)n4ccsc4n3)cc2)cc1C,-13%,-1%,/,/,/,63%
COC(=O)CN1C(=O)[C@H]2[C@@H](c3ccc(C)o3)N3C(=O)CN(Cc4ccccc4)C(=O)[C@@]3(Cc3ccccc3)[C@H]2C1=O,-16%,-4%,5%,?,/,18%
COc1cc(NC(=S)Nc2ccc(N(C)C(C)=O)cc2)cc(OC)c1,-15%,-21%,-1%,1,-11%,1%
CCOC(=O)Cc1ccc(NC(=O)N2CCc3c(sc4c3CCCC4)C2c2ccc(F)cc2)cc1 (configuration not stated),-26%,-23%,/,/,/,-12%
C=CCN=Cc1sc2ccc(OCC)cc2c1O,/,-11%,-8%,/,?,/
c1ccc(CN(Cc2ccccc2)Cc2nnc(-c3cc4ccccc4[nH]3)o2)cc1,-13%,/,/,/,/,/
Nc1ccc(N=Nc2ccccc2)c(N)n1,-5%,?,-11%,1,?,31%
COc1c[nH]n(C2CCCCC2)c(=O)c1=O,20µM*,?,-3%,/,?,7%
CCCSc1nsc(SCCC)c1C#N,188%,96%,/,18,7%,360%
COc1ccc(C(=O)Nn2c(CCC(=O)O)ccc2-c2ccc(C)cc2)cc1OC,50µM*,-25%,0%,?,4%,-19%
CN(Cc1nc2ccccc2c(=O)[nH]1)Cc1nc2ccsc2c(=O)[nH]1,79µM*,40µM*,-5%,-5,51%,14%
COc1ccc(Cl)cc1NC(=O)NCCn1c(=O)oc2ccc(C)cc21,-20%,-24%,/,/,/,23%
CCCCNc1cc(NC2CCCCC2)c2c3c(onc13)-c1ccccc1C2=O,10µM*,1.8µM*,/,/,/,?
CC(C)(C)OC(=O)NS(=O)(=O)Nc1ccccc1Br,35µM*,/,/,/,/,-5%
